# Measured values published in ChEMBL document CHEMBL3988442, “University of Dundee, Small-Polar-MMV Screening Library” (2021).
# About 13,000 (27%) of roughly 48,000 compounds showed an effect of 50% or more. The list shows a part of the results.
# Tested on: Wolbachia pipientis
# Test: Anti-Wolbachia Cell-Based Screen
# Type: functional
# Design: scale not given: in the data most compounds retested in dose-response had high values
# Conditions: 5 µM
row,Compound,Percent Effect [%]
1,O=C(C1CCOCC1)N1CC[C@@H]2[C@H]1CCC(=O)N2c1ccccc1,-23.21
2,Cn1cc(CN2CCC(CCC(=O)NCc3ccc(F)cc3)CC2)cn1,-6.777
3,CC(C)c1nc(CN(C)C(=O)CNC(N)=O)cs1,-43.04
4,CN(C)CCn1c(=O)oc2ccc(NC(=O)c3cc(Cl)c[nH]3)cc21,-2.174
5,Cc1cc(N2CCN(Cc3ccsc3)C(CCO)C2)nc(N)n1 (configuration not stated),18.89
6,Cc1cc(F)c(C(C(=O)O)N2CCN(Cc3ccccn3)CC2)cc1Cl (configuration not stated),7.172
7,O=C(NCCc1c[nH]cn1)c1ccc2c(c1)C(=O)N(C1CC1)C2=O,25.9
8,O=C(CC1CCc2ccccc21)NCCSc1ccccn1 (configuration not stated),-6.128
9,CNC(=O)CNC(=O)Nc1ccc(Br)c(F)c1,-1.14
10,CCc1ncc2c(n1)CN(C(=O)COC)C2,5.323
11,CC(C)Oc1cccc(C(O)CNC(=O)CCc2ccncc2)c1 (configuration not stated),-6.251
12,CSCCC(=O)N1CCCC1c1ccsc1 (configuration not stated),-16.09
13,O=S(=O)(Cc1ccccc1F)NCCCN1CCCCC1,-1.108
14,O=C(c1ccoc1)N1CCc2ncc(Cn3cccn3)n2CC1,85.84
15,Cc1ccc(N2CCC3(CCN(C(N)=O)CC3)CC2)nn1,5.421
16,Cn1cccc1C1CCCN1Cc1noc(C(C)(C)C)n1 (configuration not stated),89.29
17,COc1c(CNCc2ccc(C(=O)N3CCCC3)cc2)c(C)nn1C.Cl,173.2
18,CCCN(C(=O)c1ccccn1)c1nc2c(s1)CCc1c-2cnn1C,-6.785
19,CN1CCO[C@@H]2CN(C(=O)NCc3cccc(F)c3)CC[C@@H]2C1,89.36
20,COCc1nc(C(=O)N2CCCC2Cn2cc(C)cn2)cs1 (configuration not stated),115.1
21,O=C(N[C@@H]1CCN(c2nccc3ccccc23)C[C@H]1O)c1cnccn1,-5.026
22,O=C(N1CCC(O)(C(F)(F)F)C1)C1(c2cccc(Cl)c2)CC1 (configuration not stated),-4.685
23,COc1cc2c(cc1CN1CCCCC1CN1CCOCC1)CCC2 (configuration not stated),26.24
24,CCc1c(C)sc2ncnc(N3CC[C@@H](N4CCOCC4)[C@H](O)C3)c12,-13.58
25,Cn1ccnc1C(O)c1ccccc1N1CCN(Cc2cccs2)CC1 (configuration not stated),123.9
26,COCC(C)NC(=O)CCSc1ccc(F)cc1 (configuration not stated),4.419

row,Compound,Percent Effect [%]
1,Cc1ccc(N(C)S(=O)(=O)c2cc(C(=O)O)cs2)cc1,139
2,CCn1c(C)nnc1SCCNC(=O)c1cccc2ccnn12,-3.845
3,Cc1ccsc1[C@@H]1CCN(C(=O)CCC(=O)c2ccccc2)C[C@H]1O,-8.391
4,Cc1nccn1C1CCCN(C(=O)c2ccc3nnc(C)n3c2)C1 (configuration not stated),98.33
5,O=C1CC2(CCCCC2)C(=O)N1CC(O)COCc1ccccc1F (configuration not stated),-27.41
6,COc1ccc(NC(=O)Cc2c(C)nc3c(c2C)c(=O)[nH]n3C)cn1,22.04
7,O=C1CC(N(C(=O)c2ccc3[nH]c4c(c3c2)CCCC4)C2CC2)C(=O)N1 (configuration not stated),7.465
8,CC(O)CN1CC(C)(C)CN(C(=O)CCc2ccccc2)CC1=O (configuration not stated),108.2
9,COc1ccc(F)c(CN2CCCC(O)(CNCc3ncc[nH]3)C2=O)c1 (configuration not stated),0.3473
10,CCNC(=O)Cc1ccc(NC(=O)NC(CC)c2ccncc2)cc1 (configuration not stated),3.124
11,Cc1nn(C)c(C)c1S(=O)(=O)N(CC(N)=O)CC(C)C,0.7063
12,Cc1nnc(SCCNC(=O)c2cc(S(N)(=O)=O)ccc2F)s1,5.633
13,Cc1ccc(CN2CCN(C(=O)C3CCC3)[C@@H]3CS(=O)(=O)C[C@@H]32)cc1C,4.312
14,Cc1cccc(CN2CCC3(CC2)CN(c2cccnc2)C(=O)CO3)n1.O=C(O)C(F)(F)F.O=C(O)C(F)(F)F,90.31
15,O=C1C(Nc2ncccn2)CCN1c1ccccc1OC(F)F (configuration not stated),-3.338
16,O=C(CN1CCOC1=O)N1CCc2nnc(Cc3ccccc3)n2CC1,1.802
17,Cc1cnn(C2CCCN(C(=O)Cc3ccc(-n4cccn4)cc3)C2)c1 (configuration not stated),-1.818
18,CC(CCN1CCCC1=O)NCc1cnc(C2CCC2)s1 (configuration not stated),5.748
19,Cc1csc2c(=O)n(CCSc3cnn[nH]3)cnc12,116
20,CC1(c2ccccc2)CCC(=O)N(CCN2CCOCC2)C1 (configuration not stated),8.315
21,O=C(COc1coc(CN2CCCCC2)cc1=O)Nc1ccccc1Cl,12.81
22,CCOCC(=O)N1C[C@@H]2CCN(c3cnccn3)C[C@@H]2C1.O=C(O)C(F)(F)F,110.3
23,NC(=O)CN(C(=O)c1cccc(C(F)(F)F)c1)C1CCCC1,-15.86
24,CC(C)OCCCNC(=O)CN(c1ccc(F)c(F)c1)S(C)(=O)=O,109.3
25,COC(=O)c1cc(NCc2cscn2)ccc1C,4.935
26,Cc1ccc(S(=O)(=O)Nc2c(C)nn(C)c2C)cc1C,-30.32
